These results are taken from PubChem BioAssay AID588453 (National Center for Advancing Translational Sciences (NCATS), 2011).

Hit rate of the full screen: of about 390,000 compounds, about 4,000 (1%) were called active. About 4% were inconclusive and are not listed. Calls come from the whole dose curve; as a rule, active = well fitted inhibition curve with a large enough effect; inconclusive = small, poorly fitted or top-dose-only effect; inactive = no such curve, though single readings can be large or run the other way. For the sample, actives were picked, then their nearest neighbours and some compounds at random.
% is set by controls: 0 for no effect and ±100 for the full control effect; potency is the fitted concentration of half-maximal effect.

Chain of Thioredoxin reductase 1, cytoplasmic (Rattus norvegicus) (O89049 whole entry, looked up): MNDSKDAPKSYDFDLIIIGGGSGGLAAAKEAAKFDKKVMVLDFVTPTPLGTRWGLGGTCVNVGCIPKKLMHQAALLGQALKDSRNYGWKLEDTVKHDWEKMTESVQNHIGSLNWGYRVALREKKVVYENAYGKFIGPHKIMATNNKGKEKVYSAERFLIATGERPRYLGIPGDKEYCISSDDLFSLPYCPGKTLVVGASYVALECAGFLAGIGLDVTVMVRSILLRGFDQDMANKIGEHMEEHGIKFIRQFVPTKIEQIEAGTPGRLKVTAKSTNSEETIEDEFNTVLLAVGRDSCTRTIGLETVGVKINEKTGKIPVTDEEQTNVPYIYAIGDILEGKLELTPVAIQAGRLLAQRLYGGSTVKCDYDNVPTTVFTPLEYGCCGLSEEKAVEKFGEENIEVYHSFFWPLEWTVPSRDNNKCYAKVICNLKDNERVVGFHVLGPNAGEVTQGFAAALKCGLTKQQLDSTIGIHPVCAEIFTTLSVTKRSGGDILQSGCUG

The experiment concerns the target Thioredoxin reductase 1, cytoplasmic (Rattus norvegicus) (UniProt O89049). As to the kind of experiment: qHTS Assay for Inhibitors of Mammalian Selenoprotein Thioredoxin Reductase 1 (TrxR1): qHTS. Note: nearly all actives have a fitted effect of over 65% in size. Particulars: recombinant rTrxR1, NADPH fluorescence consumption, selenite substrate; series mostly up to 114 µM; activity change, negative = inhibition: at the top concentration. A digest of the protocol: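 Rat TrxR1 (90 nM in the dispensed reagent) was pre-reduced with 400 uM NADPH for 5 min at room temperature, then incubated with compound for 15 min. After 400 uM selenite was added, NADPH fluorescence (Ex 340/Em 450 nm) was followed for 8 min.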
`Cc1ccccc1CNC(=O)C1CCCN(S(=O)(=O)N(C)c2ccc(F)cc2)C1` (stereo not drawn): the “activity change, negative = inhibition” value was -1.25% (inactive).
For `CCOc1cccc2c1N[C@@H](c1ccc(C(=O)O)cc1)[C@H]1CC=C[C@@H]21`, the Potency was 11.2 µM (active).
As for `Cc1ccc(C)c(NC(CC(=O)c2ccccc2)C(=O)OCC(=O)c2cccs2)c1` (stereo not drawn), the Potency is 44.7 µM (active).
As for `CCOc1ccc(C(NC(=O)c2cc(OC)c(OC)c(OC)c2)c2cc(Cl)c3cccnc3c2O)cc1` (stereo not drawn), the “activity change, negative = inhibition” value is 17.2% [at 57.1 µM] (inactive).
As for `Cc1ccccc1C(=O)Nc1sc2c(c1C(=O)N1CCC(C)CC1)CCCC2`, the “activity change, negative = inhibition” value is 7.89% (inactive).
On the same count and under the same terms, the figure for `COc1ccc2c(c1)CCc1c(C(=O)Nc3cc(C)ccc3O)noc1-2` is 24% (inactive).
The same measure, in the same setting: for `CCN1CCc2nc3sc(C(=O)Nc4ccccc4OC(F)(F)F)c(N)c3cc2C1` the value was -1.24% (inactive); for `O=S(=O)(c1cc(Cl)ccc1Cl)N1CCN(Cc2ccco2)CC1`, -4.98% (inactive).
For the compound `COc1ccc(Br)cc1C1C2C=CCC(C)C2C(=O)N1Cc1ccccc1` (stereo not drawn), the Potency is 22.4 µM (active).
For the compound `CCN1CCN(C(c2cccnc2)c2cc(Cl)c3cccnc3c2O)CC1` (stereo not drawn), the Potency was 4.47 µM (active).
As for `CCN1CCC2(CC1)N=C(c1ccc(F)cc1)C(=S)N2C(=O)c1ccc(C)cc1`, the Potency is 15.8 µM (active).
With `COc1cn(CC(=O)Nc2cccc(C)c2C)c(CN2CCCCC2)cc1=O`, the “activity change, negative = inhibition” value is 8.52% [at 57.1 µM] (inactive).
Consider `CCCSc1ncc(Cl)c(C(=O)Nc2c(C(=O)Nc3ccccc3)oc3ccccc23)n1`, for which the “activity change, negative = inhibition” value is 10% (inactive).
Still for that read-out and setting: for `COc1cccc(N(CC(=O)NCCSc2ccccn2)S(C)(=O)=O)c1` the value was 25.6% (inactive).
`CCc1cccc(NC(=O)c2cc(-c3ccccc3)n[nH]2)c1`: the “activity change, negative = inhibition” value is 10.9% (inactive).
Same read-out and setting: for `CN(C)c1ccc(/C=N\Nc2ccc([N+](=O)[O-])cc2[N+](=O)[O-])cc1Cl` the value was 26.5% [at 0.0914 µM] (inactive).
Consider `Cc1c(Cl)cccc1NC(=O)CCS(=O)(=O)c1ccc2c(c1)oc(=O)n2C`, for which the “activity change, negative = inhibition” value was 0.617% (inactive).
On the same count and under the same terms, the figure for `O=C(O)C1CC=CC2CCN(C3CCCCC3)C(=O)C21` (stereo not drawn) is 4.14% (inactive).
On the same count and under the same terms, for `Brc1nc2ncnc(NCc3ccco3)c2[nH]1` the value was 24.3% [at 0.0914 µM] (inactive).
Take `Cc1cccc(NC(=O)C2CCCN2S(=O)(=O)c2cccc3nsnc23)c1C` (stereo not drawn): the “activity change, negative = inhibition” value was 24.3% (inactive).
The same measure, in the same setting: for `COc1ccc(S(=O)(=O)c2c(Nc3cccc(Cl)c3)sc(C(=O)c3ccccc3)c2N)cc1` the value was 23.1% (inactive).
For the compound `CC1=C/C(=N\OS(=O)(=O)c2ccccc2)C=CC1=O`, the Potency was 1.78 µM (active).
Regarding `COc1cc(OC)c(OC)cc1/C=C1\C=Cc2ccccc21`, the “activity change, negative = inhibition” value was -6.02% (inactive).
Regarding `Cc1c(Cl)cccc1NC(=O)Cn1cc(C(=O)c2cccs2)c2ccccc21`, the “activity change, negative = inhibition” value was 3.36% (inactive).
On the same count and under the same terms, the figure for `CCc1ccccc1N1C(=O)C2C3CC(=O)C(c4ccccc43)C2C1=O` (stereo not drawn) is 9.08% (inactive).
`COc1ccc2cc(-c3[nH]ncc3CNCCn3nc(C)cc3C)ccc2c1`: the “activity change, negative = inhibition” value was 28.7% (inactive).
Same read-out and setting: for `Cc1cc(C)cc(NC(=O)CSc2nc3nccnc3c(=O)n2CCc2c[nH]c3ccccc23)c1` the value was 7.71% (inactive).
The same measure, in the same setting: the figure for `COc1ccc(CN(Cc2ccccc2)C(=O)c2ccc(O)cc2)cc1COc1ccc(NC(C)=O)cc1` is -8.02% (inactive); for `O=C(O)C1=C/C(=C/C=[N+]2c3cc(O)c(O[C@H]4OC(CO)[C@@H](O)[C@@H](O)[C@@H]4O)cc3C[C@@H]2C(=O)[O-])C[C@H](C(=O)O)N1` (stereo partly drawn) it is -0.117% (inactive).
In the case of `CC(C)CNC(=S)NNC(=O)c1nn(C)cc1Cl`, the “activity change, negative = inhibition” value is -12.6% [at 57.1 µM] (inactive).
`Cn1cnc([N+](=O)[O-])c1Nc1ccccc1O`: the “activity change, negative = inhibition” value is -11.4% (inactive).
Still for that read-out and setting: the figure for `COc1ccc(Cl)cc1N(C)C(=O)c1cc2c(=O)oc3ccc(C)cc3c2s1` is 26.5% (inactive).
`Oc1c(C=Nc2cccc3nsnc23)ccc2ccccc12`: the Potency is 39.8 µM (active).
Take `COC(=O)c1ccc(NC(=O)CCc2c(C)nc3c(c(C)nn3-c3ccc(C)cc3)c2C)cc1`: the “activity change, negative = inhibition” value is -16% (inactive).
Same read-out and setting: for `COc1ccccc1CNC(=O)C(Cc1ccccc1)NS(=O)(=O)c1ccc2c(c1)oc(=O)n2C` (stereo not drawn) the value was 15.7% (inactive).
Same read-out and setting: the figure for `CCc1ccc(CNC(=O)c2cc3cc4ccc(OC)cc4nc3o2)cc1` is 19.9% (inactive); for `O=C(N1CCOCC1)N1CCOCC1` it is 32.6% (inactive).
On the same count and under the same terms, the figure for `COc1cc(Cl)c(C)cc1NC(=O)CSc1nnc(CN2CCCC2)o1` is 33.7% (inactive).
In the case of `O=C1[C@@H]2C(c3cccnc3)=NO[C@@H]2C(=O)N1c1ccc(Cl)cc1Cl`, the Potency is 70.8 µM (active).
As for `Fc1cccc(-n2ncc3c2ncn2nc(-c4ccccc4Cl)nc32)c1`, the Potency entry was “inactive”.
Regarding `OC[C@H]1O[C@@H](n2cnc3c(NC4CCCC4)ncnc32)[C@H](O)[C@H]1O`, the “activity change, negative = inhibition” value is -0.561% (inactive).
Same read-out and setting: the figure for `COc1cc(-n2c(C)nc3cc(C(=O)NCc4ccco4)ccc32)cc(OC)c1OC` is -16.2% (inactive); for `CCOc1ccc(-c2ccc(SCC(=O)N3CCOCC3)nn2)cc1` it is 20.2% [at 57.1 µM] (inactive).
`COc1ccc(-c2oc3ncnc(NCCCO)c3c2-c2ccc(OC)cc2)cc1`: the “activity change, negative = inhibition” value was 4.95% [at 57.1 µM] (inactive).
As for `C=C1C=C(C(F)F)n2ncc(C(=O)NCCc3ccccc3OC)c2N1`, the “activity change, negative = inhibition” value was 1.89% (inactive).
Same read-out and setting: the figure for `O=C(c1ccc2c(c1)OCO2)N1CCNc2ccccc2C1` is -7.73% (inactive); for `COc1cc2nc(Cl)nc(NC3CC3)c2cc1OC` it is -0.97% (inactive).
For the compound `NC(=O)CC[C@@H]1NC(=O)[C@@H]2CCCN2C(=O)c2cc([N+](=O)[O-])cc(F)c2NCCC[C@@H](C(N)=O)NC1=O`, the Potency was 12.6 µM (active).
Regarding `Cc1csc(NC(=O)C2CCN(S(=O)(=O)c3ccccc3)CC2)n1`, the “activity change, negative = inhibition” value was 0.443% (inactive).
Still for that read-out and setting: the figure for `COc1ccc(-c2cc(C(F)(F)F)nc(SCC(=O)N(C)Cc3ccccc3)n2)cc1OC` is 144% (inactive).
In the case of `Cc1ccccc1CNC(=O)Cn1c(C)c2cnn(-c3ccccc3)c(=O)c2c1C`, the “activity change, negative = inhibition” value is 23.6% (inactive).
Still for that read-out and setting: for `CCN1CCC(N(Cc2ccc(F)cc2)C(=O)Nc2cc(C)ccc2C)CC1` the value was -0.49% (inactive); for `CNC(=O)c1ccc(-c2nc(CN3CCc4ccccc43)c(C)o2)cc1`, 13.2% [at 57.1 µM] (inactive).
Consider `COc1ccc(-c2cn3c(n2)sc2cc(C(=O)Nc4ccccc4F)ccc23)cc1`, for which the “activity change, negative = inhibition” value was 18.2% (inactive).
Take `Oc1ccc(CNc2ccccc2O)cc1`: the Potency is 7.94 µM (active).
As for `COc1ccc(CCN2C(=O)CC(N3CCC(C(N)=O)CC3)C2=O)cc1OC` (stereo not drawn), the Potency was 22.4 µM (active).
`Cc1ccc2c(c1)N(C(=O)CCC(=O)NCc1ccccc1F)CC(C)O2` (stereo not drawn): the “activity change, negative = inhibition” value is 9.14% (inactive).
Same read-out and setting: for `CC(C)(C)C1CCC(NC(=O)c2cnn3c2NC(=C2CC2)C=C3C(F)F)CC1` (stereo not drawn) the value was 26.5% (inactive); for `Cc1nnc(N2CCCC(C(=O)NCCN(C)C)C2)c2nn(-c3ccccc3)c(C)c12` (stereo not drawn), 14.7% (inactive); for `Cc1cc(F)ccc1NS(=O)(=O)c1ccc(-n2cccn2)cc1`, 24.6% (inactive).
Consider `CCOC(=O)c1c(NC(=O)c2ccc(S(=O)(=O)N(CC)CC)cc2)sc2c1CCCCC2`, for which the “activity change, negative = inhibition” value was 8.59% (inactive).
For the compound `C=COC(=O)N1CCN(/[N+]([O-])=N/Oc2ccc([N+](=O)[O-])cc2[N+](=O)[O-])CC1`, the Potency is 10 µM (active).
In the case of `COc1ccc(N2C(=O)/C(=C\c3ccco3)N=C2SCC(N)=O)cc1Cl`, the “activity change, negative = inhibition” value is -3.55% [at 57.1 µM] (inactive).
